# Experimental data published in PubChem BioAssay AID720580 (National Center for Advancing Translational Sciences (NCATS), 2013).
# Screen size: about 330,000 compounds; about 1,500 (0.45%) were called active. About 6% were inconclusive and are not listed. The call rests on the fitted dose curve; tested in A549 cells. The list comes from a sample in which actives are over-represented; it also holds similar structures and randomly drawn compounds.
# Test: qHTS for Stage-Specific Inhibitors of Vaccinia Orthopoxvirus: Venus Reporter Primary qHTS; further: nearly all actives have a fitted effect of over 30% in size
# Details: Vaccinia virus Venus reporter expression, fluorescence; series mostly up to 36.5 µM; activity change, negative = inhibition: at the top concentration
# On the % scale 0 is the no-effect control and ±100 the full control effect; potency means the concentration at half of the fitted maximal effect.
Structure (SMILES),"activity change, negative = inhibition",Potency
CC(C)(C)c1ccc(C(=O)C[N+]2(C)CCCc3ccccc32)cc1 (stereo not given),-21.8% (inactive),
COc1cc(OC)c2c(-c3cccc(-c4cccc(N)c4)c3)cc(=O)oc2c1,,12.6 µM (active)
O=c1[nH]c(N2CCN(Cc3ccc4c(c3)OCO4)CC2)nc2c1CCCC2,-2.01% (inactive),
O=c1[nH]nc(SCCS(=O)(=O)c2ccc(F)cc2)n1-c1ccccc1C(F)(F)F,,3.16 µM (active)
COC(=O)[C@@]12C[C@@H](CC(=O)NCc3cccc(C(F)(F)F)c3)C(=O)N(Cc3ccco3)C1=CCC(C)(C)C2,-29.1% (inactive),
CN1CCN(c2ccc(NC(=O)c3cc(Cl)c4c(c3)OCCO4)cc2)CC1,-3.42% (inactive),
Cc1ccc(C)c(-n2c(SCC(=O)O)nc3sc4c(c3c2=O)CCCC4)c1,-18.6% (inactive),
COc1ccc2c(c1)NC(=O)C2CC(=O)N1CCOc2c(cc(-c3cnc4ccccc4c3)cc2OC)C1 (stereo not given),-10.6% (inactive),
Nc1nc(SCc2ccc([N+](=O)[O-])cc2)c2ncn(C3OC(CO)C(O)C3O)c2n1 (stereo not given),-18.7% (inactive),
C#CCOCCOCCOCCNc1nc(N2CCN(C(=O)Cn3cc(CCO)nn3)CC2)nc(N2CCN(C(=O)[C@H](CCCCN)n3cc(CCCC)nn3)CC2)n1,7.77% (inactive),
O=C(N/N=C/c1cccc(OCc2ccccc2)c1)c1ccc(Br)o1,-10.1% (inactive),
CC1(C)OC(=O)C2=C(C[C@@H](C3CCCCC3)O[C@@H]2c2ccc(Cl)cc2)O1,-0.804% (inactive),
COC(=O)c1ccc2nc(-c3ccc(F)cc3)c(Cc3ccc(C)cc3)n2c1,-7.97% (inactive),
OC(CBr)C[n+]1cccc2cc(Br)ccc21 (stereo not given),-19.5% (inactive),
Cc1cc(Br)cn2c(Cc3ccsc3)c(-c3ccc(C#N)cc3)nc12,-6.63% (inactive),
CN(N=O)c1ccc(C=C2c3ccccc3-c3ccccc32)cc1,-10.5% (inactive),
Cc1cccc(NC(=O)COC(=O)c2ccccc2OCc2cccc(Br)c2)c1,-15.5% (inactive),
CCCNC(=O)C1(C)CCN(Cc2ccc(Cl)c(Cl)c2)C1 (stereo not given),3.72% (inactive),
O=c1c(-c2cccc(Cl)c2)c[nH]n1-c1ccccc1,-15.6% (inactive),
Cc1ccc(NC(=O)NC(=O)c2ccccc2)cc1F,-7.1% (inactive),
O=C(NC1CCCC1)C1c2ccccc2OCC(=O)N1Cc1ccccc1 (stereo not given),0.451% (inactive),
Cc1ccc2nc(-c3ccccc3)c(CC3CCCCC3)n2c1,-3.43% (inactive),

Structure (SMILES),"activity change, negative = inhibition",Potency
CCCCc1c(-c2ccc(Cl)cc2)ncn1CCc1ccccc1OC,-26.6% (inactive),
CNc1cncc(-c2ccc(NS(C)(=O)=O)cc2)n1,-23.2% (inactive),
Brc1cccc[n+]1Cc1cccc(C[n+]2ccccc2Br)c1,-8.21% (inactive),
CN[C@H]1C[C@H]2c3cc(Oc4ccccc4C)ccc3CCN2C(=O)[C@H]1[C@H](C)O,-0.143% (inactive),
COc1ccc2c(c1O)-c1cccc3c1[C@@H](C2)N(C)CC3,-9.77% (inactive),
C/C(CC1CC(C)(C)OC1=O)=N/Nc1nc(-c2ccccc2)cs1 (stereo not given),-10.7% (inactive),
CN(C)Cc1cn(-c2ccccc2)nc1-c1ccccc1,-25.3% (inactive),
O=S1(=O)CC(N2CCN(c3ccccn3)CC2)CN1Cc1ccc(F)cc1 (stereo not given),-8.95% (inactive),
CC(=O)Nc1cccc(-c2csc(Nc3cccc(C)n3)n2)c1,-23.1% (inactive),
Cc1cccc(C)c1NC(=O)CN1CCN(c2ccc(F)cc2)CC1,9.83% (inactive),
Cc1c(CCO)sc[n+]1CC(=O)c1ccc2ccccc2c1,1.96% (inactive),
CNC(=O)C(NC(=O)c1ccccc1)=C(C)C,-8.97% (inactive),
C#CCOCCOCCOCCNc1nc(N2CCN(C(=O)[C@H](CCC(=O)O)n3cc(CN)nn3)CC2)nc(N2CCN(C(=O)[C@H](CCC(=O)O)n3cc(CN)nn3)CC2)n1,-8.97% (inactive),
OC(Cc1ccc2ccccc2n1)c1ccc(Cl)c(Cl)c1 (stereo not given),-26.4% (inactive),
Cc1[nH]c(=O)c(C(=O)/C=C/c2ccccc2)c2c1CCCC2,,6.31 µM (active)
O=C1NC[C@H](Cc2ccc(O)cc2)N(C[C@H]2CCCN2C[C@H](Cc2ccccc2)N2C[C@H](Cc3ccccc3)N(CCc3ccccc3)C(=O)C2=O)C1=O,-2.33% (inactive),
COc1ccc(CC(=O)Nc2ccc(C(=O)NC(C)(C)C)cc2)cc1,-5.09% (inactive),
CCc1nc2c(OCc3cccc(OC)c3)cccn2c1N(C)C(=O)C(C)C,-15.6% (inactive),
CCOC(=O)[C@]12CCC=C1N(CCC1=CCCCC1)C(=O)[C@H](CC(=O)NCc1ccc(C)o1)C2,-2.7% (inactive),
Fc1cccc(Cc2c(-c3cccc(Cl)c3)nc3ccc(Br)cn23)c1,-4.21% (inactive),
CN(C)c1cccc(NC(=O)c2ccc(-c3ccc(F)c(F)c3)c3ccoc23)c1,-9.75% (inactive),
C/C(=N\NC(=O)c1ccccc1F)c1ccccn1,-13.5% (inactive),

Structure (SMILES),"activity change, negative = inhibition",Potency
C#CCOCCOCCOCCNc1nc(N2CCN(C(=O)Cn3cc(CCCCN)nn3)CC2)nc(N2CCN(C(=O)[C@H](CCCCN)n3cc(CCC(=O)O)nn3)CC2)n1,-4.71% (inactive),
COc1ccc(NS(=O)(=O)c2ccc3oc(SCC(N)=O)nc3c2)cc1,,4.47 µM (active)
COc1cc(/C=C2\Oc3ccc(C#Cc4ccc(O)cc4)cc3C2=O)cc(OC)c1,,8.91 µM (active)
O=C(COc1ccccc1C(=O)Nc1ccccc1)Nc1cccc(F)c1,-20.5% (inactive),
COc1ccccc1Cc1c(-c2ccc(Cl)cc2)nc2ccc(Cl)cn12,-18.1% (inactive),
C#CCOCCOCCOCCNc1nc(N2CCN(C(=O)[C@H](CCCCN)n3cc(CCC(=O)O)nn3)CC2)nc(N2CCN(C(=O)[C@H](CCCCN)n3cc(CC(C)O)nn3)CC2)n1 (stereo not given in full),-7.26% (inactive),
CCCc1nc2sc3c(c2c(=O)n1NC(=O)CCCl)CCCC3,,7.94 µM (active)
Cc1ccccc1Cn1c(C)c(C(=O)NCc2cccc(C(F)(F)F)c2)sc1=O,-8.3% (inactive),
COc1ccc(OC)c(Cc2cnc3nc(N)nc(N)c3c2C)c1,,1.12 µM (active)
CC(C)C[C@@H]1Cc2[nH][nH]c(=O)c2[C@H](CCc2ccccc2)O1,-11.9% (inactive),
CCN1CCC(O)(/C=C/c2ccc(C)cc2)C(C(=O)/C=C/c2ccc(C)cc2)C1 (stereo not given),,17.8 µM (active)
CCC(C)N(c1ccc(/C=C/c2ccnc3ccccc23)cc1)C(C)CC (stereo not given),25.9% (inactive),
O=C(Nc1ccccc1Cl)/C(Cl)=C(\Cl)S(=O)c1ccccc1 (stereo not given),,10 µM (active)
COC(=O)c1ccc(NC(=O)CSc2nnc(CNc3ccc(OC)cc3)n2C)cc1,,12.6 µM (active)
C=CCC[C@H](Cc1ccc(F)cc1)C(=O)OC[C@@H](NC(=O)[C@@H](CC=C)CC(=O)N[C@H](CO)Cc1ccccc1)C(C)(C)C,,11.2 µM (active)
CC1(C(=O)Nc2ccc3c(c2)OCCO3)CCN1C(=O)Cc1cc(F)ccc1F (stereo not given),-1.79% (inactive),
Clc1ccc(Cn2ncc3c(NCc4cccnc4)ncnc32)cc1,,8.91 µM (active)
COc1ccc(-c2nc3ccc(Br)cn3c2Cc2ccc(C)cc2)cc1OC,-0.743% (inactive),
Cc1ccc(-c2nc3c(Cl)cc(C(F)(F)F)cn3c2Cc2cccc(Cl)c2)cc1,6.36% (inactive),
CCOC(=O)[C@]12CCCC=C1N(CCC1=CCCCC1)C(=O)[C@H](CC(=O)N1CCCCC1)C2,-21.2% (inactive),
CCCCNC(=O)C[C@@H]1C[C@@]2(C(=O)OCC)CCC=C2N(Cc2cccc3ccccc23)C1=O,-13.2% (inactive),
